Assay results taken from the supplement of paper PMC3342239.
Structures can show the parent of a compound that is named as a salt.

Tested on: Saccharomyces cerevisiae
Experiment: fraction of cells in G1 phase (DNA content, flow cytometry); higher = more cells with unreplicated DNA (G1 delay)
Conditions: temperature: 30 C; YPD; BY4741 PDR5+ SNQ2+; drug added to: actively dividing cells; 4.33 h
Procedure: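 S. cerevisiae cultures in YPD at 30°C were treated with each drug of the Enzo FDA-approved library at 20 µg/ml (final µM given per drug). Cells were fixed after 6–7 h (S1) or 6 h (S2), or after 4.33 h for BY4741 (S3), then stained with SYTOX Green. %G1 is the Dean-Jett-Fox G1 peak area divided by the G1+G2/M peak areas, written as a fraction and averaged over at least two independent experiments. DMSO reference: mean ~0.49; >0.60 is called High G1 and <0.3876 Low G1. Scale: lower means mitotic delay.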

| Compound | fraction of cells in G1 phase |
| --- | --- |
| CC1C=CC=CCCC=CC=CC=CC=CC(OC2OC(C)C(O)C(N)C2O)CC2OC(O)(CC(O)C(O)CCC(O)CC(O)CC(O)CC(=O)OC(C)C(C)C1O)CC(O)C2C(=O)O (centres undefined) [Nystatin] (21.5955 µM) | 0.549 |
| C#C[C@]1(O)CC[C@H]2[C@@H]3CCC4=CC(=O)CCC4=C3C=C[C@@]21CC [Gestrinone] (64.8457 µM) | 0.423 |

Same assay, conditions: temperature: 30 C; YPD; JTY2953 pdr5 snq2 (sensitized); drug added to: actively dividing cells; 6 h

| Compound | fraction of cells in G1 phase |
| --- | --- |
| CC1C=CC=CCCC=CC=CC=CC=CC(OC2OC(C)C(O)C(N)C2O)CC2OC(O)(CC(O)C(O)CCC(O)CC(O)CC(O)CC(=O)OC(C)C(C)C1O)CC(O)C2C(=O)O (centres undefined) [Nystatin] (21.5955 µM) | 0.699 |
| C#C[C@]1(O)CC[C@H]2[C@@H]3CCC4=CC(=O)CCC4=C3C=C[C@@]21CC [Gestrinone] (64.8457 µM) | 0.736 |

Same assay, conditions: temperature: 30 C; YPD; JTY2953 pdr5 snq2 (sensitized); drug added to: cultures diluted from stationary phase; 6-7 h

| Compound | fraction of cells in G1 phase |
| --- | --- |
| O=C(CCCN1CCC2(CC1)C(=O)NCN2c1ccccc1)c1ccc(F)cc1 [Spiperone] (50.5713 µM) | 0.484 |
| COc1ccc(C(=O)c2c(C)n(CCN3CCOCC3)c3ccccc23)cc1 [Pravadoline] (52.8436 µM) | 0.594 |
| O=C([O-])Cc1ccccc1.[Na+] [Sodium phenylacetate] (126.475 µM) | 0.487 |
| CC(C)(C)NCC(O)c1cc(Cl)c(N)c(Cl)c1 (centres undefined) [Clenbuterol] (72.1511 µM) | 0.498 |
| CN1[C@@H]2CC[C@H]1C[C@@H](OC(=O)C(CO)c1ccccc1)C2 (some centres undefined) [Atropine sulfate] (69.1138 µM) | 0.474 |
| CC[C@@H](C(N)=O)N1CCCC1=O [Levetiracetam] (117.5 µM) | 0.529 |
| COc1ccc(C(CN(C)C)C2(O)CCCCC2)cc1 (centres undefined) [Venlafaxine HCl] (72.0954 µM) | 0.453 |
| CC[C@@H](CO)NC(=O)[C@@H]1C=C2c3cccc4c3c(cn4C)C[C@H]2N(C)C1 [Methysergide] (56.5822 µM) | 0.48 |
| CC1C=CC=CCCC=CC=CC=CC=CC(OC2OC(C)C(O)C(N)C2O)CC2OC(O)(CC(O)C(O)CCC(O)CC(O)CC(O)CC(=O)OC(C)C(C)C1O)CC(O)C2C(=O)O (centres undefined) [Nystatin] (21.5955 µM) | 0.665 |
| O=c1[nH]c2ccccc2n1CCCN1CCC(n2c(=O)[nH]c3cc(Cl)ccc32)CC1 [Domperidone] (46.957 µM) | 0.505 |
| NCC1(CC(=O)O)CCCCC1 [Gabapentin] (116.794 µM) | 0.543 |
| CN1C[C@H](C(=O)N[C@]2(C)O[C@@]3(O)[C@@H]4CCCN4C(=O)[C@H](Cc4ccccc4)N3C2=O)C=C2c3cccc4[nH]cc(c34)C[C@H]21 [Ergotamine D-tartrate] (34.3833 µM) | 0.499 |
| C[C@]12CCC(=O)C(O)=C1CC[C@@H]1[C@@H]2CC[C@]2(C)C(=O)CC[C@@H]12 [Formestane] (66.1338 µM) | 0.566 |
| O=C1CCCN1CC#CCN1CCCC1 [Oxotremorine sesquifumarate] (96.9509 µM) | 0.542 |
| C#C[C@]1(O)CC[C@H]2[C@@H]3CCC4=CC(=O)CC[C@]4(C)[C@H]3CC[C@@]21C [Ethisterone] (64.009 µM) | 0.462 |
| CN(C)C(=O)Oc1cccc([N+](C)(C)C)c1 [Neostigmine Br] (89.5666 µM) | 0.485 |
| CNC(=O)Oc1ccc2c(c1)[C@]1(C)CCN(C)[C@@H]1N2C [Physostigmine sulfate] (72.6339 µM) | 0.472 |
| CN(C)C(=O)Oc1cc(OC(=O)N(C)C)cc(C(O)CNC(C)(C)C)c1 (centres undefined) [Bambuterol] (54.4293 µM) | 0.518 |

| Compound | fraction of cells in G1 phase |
| --- | --- |
| C#C[C@]1(O)CC[C@H]2[C@@H]3CCC4=CC(=O)CCC4=C3C=C[C@@]21CC [Gestrinone] (64.8457 µM) | 0.609 |
| O=P1(NCCCl)OCCCN1CCCl (centres undefined) [Ifosfamide] (76.6021 µM) | 0.489 |
| CC(C)CC(N(C)C)C1(c2ccc(Cl)cc2)CCC1 (centres undefined) [Sibutramine HCl] (71.4652 µM) | 0.516 |
| Oc1ccc2c3c1O[C@H]1c4oc5ccccc5c4C[C@@]4(O)[C@@H](C2)N(CC2CC2)CC[C@]314 [Naltriben methanesulfonate hydrate] (39.093 µM) | 0.45 |
| CN1C[C@H](C(=O)N[C@]2(C)O[C@@]3(O)[C@@H]4CCCN4C(=O)[C@H](Cc4ccccc4)N3C2=O)C[C@@H]2c3cccc4[nH]cc(c34)C[C@H]21 [Dihydroergotamine mesylate] (34.2646 µM) | 0.527 |
| N[C@@H]1C[C@H]1c1ccccc1.N[C@H]1C[C@@H]1c1ccccc1 [Tranylcypromine] (150.156 µM) | 0.531 |
| CN1[C@@H]2C[C@@H](OC(=O)[C@H](CO)c3ccccc3)C[C@H]1[C@@H]1O[C@@H]12 [Scopolamine HBr] (65.928 µM) | 0.464 |
| CC(NC(C)(C)C)C(=O)c1cccc(Cl)c1 (centres undefined) [Amfebutamone] (83.4211 µM) | 0.502 |
| O=C(O)CCCc1ccc(N(CCCl)CCCl)cc1 [Chlorambucil] (65.7421 µM) | 0.456 |
| CCCC[N+]1(C)[C@@H]2C[C@@H](OC(=O)[C@H](CO)c3ccccc3)C[C@H]1[C@@H]1O[C@@H]12 (some centres undefined) [Scopolamine n-butylbromide] (55.482 µM) | 0.488 |
| CC(C)[C@@]1(NC(=O)[C@@H]2C[C@@H]3c4cccc5[nH]cc(c45)C[C@H]3N(C)C2)O[C@@]2(O)[C@@H]3CCCN3C(=O)[C@H](Cc3ccccc3)N2C1=O [Dihydroergocristine mesylate] (32.6932 µM) | 0.465 |
| COc1ccc(C(=O)N2CCCC2=O)cc1 [Aniracetam] (91.2233 µM) | 0.483 |
| C[C@@H]1O[C@@H](O[C@H]2C[C@@H](O)[C@]3(CO)[C@H]4[C@H](O)C[C@]5(C)[C@@H](C6=CC(=O)OC6)CC[C@]5(O)[C@@H]4CC[C@]3(O)C2)[C@H](O)[C@H](O)[C@H]1O [Ouabain] (27.4424 µM) | 0.521 |
| C=CCN1C[C@H](C(=O)N(CCCN(C)C)C(=O)NCC)C[C@@H]2c3cccc4[nH]cc(c34)C[C@H]21 [Cabergoline] (44.2853 µM) | 0.496 |
| CC(CCc1ccccc1)NC(C)C(O)c1ccc(O)cc1 (centres undefined) [Buphenine] (59.5415 µM) | 0.512 |
| CC(C)(C)NCC(O)c1ccccc1Cl (centres undefined) [Tulobuterol] (87.8208 µM) | 0.493 |
| COc1ccc2c(c1)[nH]c1c(C)nccc12 [Harmine] (94.227 µM) | 0.474 |
